Holding throughout (type): functional
Assay [1] has as its target Solute carrier family 2, facilitated glucose transporter member 1 (Homo sapiens) (UniProt P11166). Briefly: ST_JUDE_LEISH: Cytotoxicity at 2uM final concentration against transgenic Leishmania Mexicana promastigotes LmGLUT1 that are glucose transport deficient and complemented with the human glucose transporter GLUT1. Activity is measured by DNA content using SYBR green in vitro.

Assay [2] addresses Hexose transporter 1 (Plasmodium falciparum) (UniProt O97467). Briefly: ST_JUDE_LEISH: Cytotoxicity at 2uM final concentration against transgenic Leishmania Mexicana promastigotes LmPfHT that are glucose transport deficient and complemented with the Plasmodium falciparum hexose transporter. Activity is measured by DNA content using SYBR green in vitro.
The target of assay [3] is Glucose transporter (Leishmania mexicana) (UniProt O61059). Briefly: ST_JUDE_LEISH: Cytotoxicity at 2uM final concentration against transgenic Leishmania Mexicana promastigotes LmGT2 that are glucose transport deficient and complemented with the L. Mexicana glucose transporter 2. Activity is measured by DNA content using SYBR green in vitro.

Solute carrier family 2, facilitated glucose transporter member 1 (Homo sapiens), sequence (P11166 whole entry): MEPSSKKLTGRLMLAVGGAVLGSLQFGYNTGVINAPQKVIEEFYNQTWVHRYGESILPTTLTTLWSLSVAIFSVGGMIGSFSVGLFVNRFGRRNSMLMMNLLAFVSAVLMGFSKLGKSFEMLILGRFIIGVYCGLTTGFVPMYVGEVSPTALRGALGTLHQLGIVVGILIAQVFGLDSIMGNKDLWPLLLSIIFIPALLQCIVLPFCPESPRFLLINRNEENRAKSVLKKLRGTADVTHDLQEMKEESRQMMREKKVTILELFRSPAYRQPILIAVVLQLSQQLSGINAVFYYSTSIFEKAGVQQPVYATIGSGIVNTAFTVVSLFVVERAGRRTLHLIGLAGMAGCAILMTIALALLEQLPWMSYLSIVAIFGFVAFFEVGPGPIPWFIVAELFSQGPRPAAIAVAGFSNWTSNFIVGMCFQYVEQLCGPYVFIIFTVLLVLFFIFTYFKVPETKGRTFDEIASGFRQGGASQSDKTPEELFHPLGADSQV

Consider `O=C(Cc1c[nH]cn1)Nc1ccc(-c2cccc(-c3nc4cc(C(F)(F)F)ccc4[nH]3)c2)cc1`, for which the results for the inhibition in assay [1], in assay [2] and in assay [3] were -0.04%, 0.42% and 1.12%, respectively.
In the same order, the values of `COc1ccc(C=NN=c2cc(C)[nH]c3ccc(C)cc23)c2ccccc12` are 0.11%, 1.75% and -1.89%.
Regarding `COc1ccc2nccc(NC(=O)N3CCC(NCCOc4cc(F)cc(F)c4)CC3)c2n1`, the inhibition in assay [1] was 8.02%; in assay [2] it was 12.1%; in assay [3] it was -0.77%.
In the same order, the values of `CN(Cc1cccc(O)c1)C1CCN(c2cc(NC(=O)c3ccc(F)cc3)ccn2)CC1` are 2.02%, 3.1% and 3.78%.
For the molecule `N#CCOc1c(C2CCN(CCCCNC(=O)c3ccc(-c4ccc(C(F)(F)F)cc4)cc3)CC2)ccc2c1CCCC2`, the figures for the inhibition in assay [1], in assay [2] and in assay [3] were 4.16%, 3.28% and 3.28%, respectively.
Turning to `N=C(N)c1ccc(-c2cc(-c3cccc(C(=N)N)c3)on2)cc1`, the inhibition in assay [1] came to 3.39%; in assay [2], 0.98%; in assay [3], 2.32%.
As for `COc1ccc(-c2nc(NC(=O)CS(=O)(=O)c3ccc(F)cc3)sc2C)cc1`, the inhibition was found to be 8.03% in assay [1], 4.52% in assay [2] and 2.47% in assay [3].
In the same order, the values of `CC1CN(c2cccc3c2nc(-c2cncc(C#N)c2)n3CCNCc2ccccc2)CC(C)O1` (stereo not drawn) are 3.09%, 2.38% and 2.56%.
For `Oc1ccc(CCNc2nc(NCc3ccccc3-c3cccc(Cl)c3)nc(N3CCNCC3)n2)cc1`, in that order: -2.47%, -1.9% and -2.27%.
For `Cc1cc(F)ccc1-c1nc(N(C)CCN(C)C(=O)N(C)c2ccccc2)nc2c1ccc(=O)n2-c1c(F)cccc1F`, in that order: 2.99%, 3.18% and 9.88%.
Take `FC(F)(F)c1ccc2[nH]c(-c3cccc(-c4cccc(CN5CCN(c6ccncc6)CC5)c4)c3)nc2c1`: the figures for the inhibition in assay [1], in assay [2] and in assay [3] were 1.83%, 2.18% and 3.38%, respectively.
For `CCCCCc1cnc2nc(N)nc(N)c2c1C`, in that order: 13.6%, 13.5% and 12.4%.
For `Cc1cccc(C(=O)Nc2ccnc(N3CCCN(Cc4cccc(O)c4)CC3)c2)c1`, the inhibition in assay [1] was -0.1%; in assay [2], 1.14%; in assay [3] it was -0.7%.
Regarding `COc1ccc2nccc([C@@H](O)CN3CCC(NC(=O)C(=O)c4c[nH]c5c(C)cccc45)CC3)c2c1`, the inhibition in assay [1] worked out at 0.46%; in assay [2], 0.43%; in assay [3] it was 0.45%.
In the same order, the values of `Cc1[nH]c(C)c(-c2ccc(OCc3ccc(F)cc3)nc2)c(=O)c1Br` are 2.71%, 2.42% and 0.74%.
`Cc1cc(=O)[nH]c(-n2nc(C)cc2NC(=O)C2(c3ccc(Cl)cc3)CCCC2)n1`: the inhibition was determined as 61.6% in assay [1], 66.3% in assay [2] and 53.5% in assay [3].
In the same order, the values of `O=C(Nc1ccc(-c2cccc(-c3nc4cc(C(F)(F)F)ccc4[nH]3)c2)cc1)c1ccc(=O)[nH]n1` are 3.7%, 2.75% and 2.97%.
In the same order, the values of `COc1ccc(C(=O)CCC(=O)N(CCSC(C)(C)C)Cc2ccc(-c3ccc(CNCCc4ccc(S(C)(=O)=O)cc4)cn3)cc2)cc1F` are 10.4%, 9.03% and 7.07%.
In the same order, the values of `Nc1ncnc2c1ncn2C(CO)Cc1ccc(O)cc1` (stereo not drawn) are 9.32%, 6.45% and 8.36%.
For the molecule `COc1cccc(Nc2nc(C)cc(NC3CCCC3)n2)c1`, the inhibition was determined as 21.5% in assay [1], 9.71% in assay [2] and 5.08% in assay [3].
In the case of `CCOC(=O)CCCOc1cc(Cc2cnc(N)nc2N)cc(OC)c1OC`, the inhibition in assay [1] was 6.94%; in assay [2] it was 5.94%; in assay [3], 7.18%.
Consider `Cc1[nH]c(C)c(-c2ccc(-c3cccc(Cl)c3)nc2)c(=O)c1Br`, for which the inhibition amounted to 0% in assay [1], 1.07% in assay [2] and 0.63% in assay [3].
For `Fc1cccc(Nc2nc(NCc3ccc(Cl)c(Cl)c3)nc(Nc3cccc(F)c3)n2)c1`, in that order: 11.7%, 13.6% and 7.17%.
Consider `CN1CCC(NCc2ccc(-c3ccc(S(=O)(=O)NCc4ccccc4)s3)cc2)CC1`, for which the inhibition in assay [1] came out at 6.58%; in assay [2], 6.78%; in assay [3], 4.55%.
For `Cc1nn(-c2ccccc2)c2c1C(c1ccc(C(C)C)cc1)N1C(=N2)N(Cc2ccccc2)c2ccccc21` (stereo not drawn), the results for the inhibition in assay [1], in assay [2] and in assay [3] were 4.28%, 2.86% and 1.85%, respectively.
In the same order, the values of `Cc1ccccc1Cc1cccc(/N=C(\N)Nc2ccc(Cl)cc2)n1` are 5.38%, 5.38% and 2.51%.
For `CCOC(=O)c1ccc(NC(=O)NNC(=O)c2ccc(CCN3CCC(c4nc(COCC(F)(F)F)c(-c5ccc(F)cc5)o4)CC3)cc2)cc1`, in that order: 1.09%, 1.22% and 0.84%.
As to `COc1ccc(Br)cc1/C=C/C(=O)Nc1ccc2c(c1)CCCN(C)C2`, the inhibition in assay [1] amounted to 0.84%; in assay [2] it was 3.78%; in assay [3], 3.56%.
With `NCc1ccc(Nc2nccc(Nc3ccc(-c4ccccc4)cc3)n2)cc1`, the inhibition came out at 2.28% in assay [1], 4.91% in assay [2] and 0.24% in assay [3].
For `Nc1c2c(nc3ccc(NC(=O)CCCCCc4ccccc4)cc13)CCCC2`, in that order: 7.95%, 9.26% and 10%.
In the same order, the values of `O=[N+]([O-])c1ccc(N/C(=N\c2ccccc2Br)NC2CCCc3ccccc32)c(O)c1` (stereo not drawn) are 0.73%, -1.02% and -1.9%.
Consider `COc1ccc(-c2ccc(NC(=O)c3ccc(C#N)cc3)cc2)cc1CN(C)CCO`, for which the inhibition was determined as 2.76% in assay [1], 0.56% in assay [2] and 1.59% in assay [3].
As to `FC(F)(F)c1cnc(Sc2nnc(-c3ccncc3)o2)c(Cl)c1`, the inhibition in assay [1] was -0.19%; in assay [2], -5.1%; in assay [3], 9.49%.
For `COc1ccc(O)c(-c2sc(N=C(N)N)nc2-c2ccccc2)c1`, in that order: 1.77%, 2.67% and 3.42%.
In the same order, the values of `CCCCCCCCc1c(C)nc(C)c(I)c1O` are -1.12%, 0.28% and -2.61%.
For `CC(C)C[C@@H](CNC[C@H](CC(C)C)NC(=O)OC(C)(C)C)NC(=O)OC(C)(C)C`, in that order: -0.36%, -2.4% and -0.19%.
For `COc1cc(Cc2cnc(N)nc2N)cc(OCCCCCCC(=O)O)c1OC`, the inhibition in assay [1] is 0.12%; in assay [2], -0.55%; in assay [3], -0.96%.
As to `COc1ccc(CNCCCCCCNCc2ccc(OC)c3ccccc23)c2ccccc12`, the figures for the inhibition in assay [1], in assay [2] and in assay [3] were 59.7%, 97.2% and 103%, respectively.
For `CNC(=O)/C=C/c1cc(NC(=O)Nc2cc(C)nc3c(F)cccc23)ccc1OC`, in that order: 3.93%, 2.38% and 3.44%.
With `CCCCCCN1CCCN(Cc2cccc(C(=O)Nc3ccc(C(C)(C)C)cc3)c2)CC1`, the inhibition in assay [1] worked out at 1.39%; in assay [2], 0.8%; in assay [3], 0.65%.
For the molecule `O=C(NCc1ccc(C(=O)NC2CCCCCC2)cc1)c1ccc(O)c(-c2ccc(Cl)c(Cl)c2)c1`, the inhibition in assay [1] is 1.17%; in assay [2] it was 1.13%; in assay [3], 0.44%.

The record behind these values is ChEMBL document CHEMBL3433997, “St. Jude Leishmania screening dataset” (2016).
